Assay results taken from PubChem BioAssay AID2284357 (EPA ToxCast).
Records with an inconclusive call do not appear. Activity calls are given as the source filed them. How the source made its calls: active means hit-call score of the fitted dose curve at least 0.9, where 1 is the maximum; inconclusive means response in the unintended direction; inactive means score below 0.9.

System: zebrafish Androgen Receptor (AR), gene 100005148
Test: ATG_zfAR_EcoTox2: Attagene TRANS-FACTORIAL EcoTox-2 HepG2 Assay for zebrafish Androgen Receptor (AR)
Experimental: ATG_EcoTox2 is a cell-based, multiplexed assay created by modifying the existing Attagene TRANS-FACTORIAL system to include a panel of nuclear receptors from some or all the following species: human (Homo sapiens), african clawed frog (Xenopus laevis), rainbow trout (Oncorhynchus mykiss), japanese medaka (Oryzias latipes), and zebrafish (Danio rerio). The ECOTOX2-FACTORIAL format uses HepG2, a human liver cell line, with measurements taken at 24 hours after chemical dosing in a 24-well plate. ATG_zfAR_EcoTox2 is one of 29 assay components calculated in the ATG_EcoTox2 assay. It is designed to make measurements of mRNA induction, a form of inducible reporter, as detected with fluorescence intensity signals by Reverse transcription polymerase chain reaction (RT-PCR) and Capillary electrophoresis technology.The assay endpoint ATG_zfAR_EcoTox2 was analyzed in the positive analysis fitting direction relative to DMSO as the negative control and baseline of activity. Using a type of inducible reporter, measures of mRNA for gain-of-signal activity can be used to understand the reporter gene at the transcription factor-level as they relate to the gene AR. Furthermore, this assay endpoint can be referred to as a primary readout, because this assay has produced multiple assay endpoints where this one serves a reporter gene function. To generalize the intended target to other relatable targets, this assay endpoint is annotated to the nuclear receptor intended target family, where the subfamily is steroidal.
Human liver HepG2 cells are transiently transfected with multiple reporter transcription units (MRTUs) in 6-well plates using FuGene 6 reagent (Roche; 3 ml FuGene/1 mg DNA). The MRTU constructs are regulated by a cis-regulating element (promoter). Each RTU expresses a GAL4-UAS that regulates the transcription of a nearby target reporter gene sequence. A major difference between the CIS and TRANS system is that in CIS activities of endogenous TFs are measured, whereas the TRANS assay evaluates changes in activities of exogenous, chimeric NR-Gal4 proteins. […] At the end of 24 hour incubation, total RNA was isolated using TriZol reagent (Invitrogen). The isolated RNA is then reverse-transcribed using oligo(dT) primer and Mo-MLV reverse transcriptase (Invitrogen) with DNAse I (Ambion) treatment for 30 min. The one-tenth of the produced cDNA was amplified by PCR using Taq DNA polymerase (Invitrogen) and two reporter sequence-specific primers. […] The fragments were purified using Qiaquick PCR columns (Qiagen), analyzed on an ABI 3130xL genetic analyzer (Applied Biosystems) with peak positions identified by using a set of X-rhodamine (ROX)-labeled MapMarker1000 molecular weight standards (BioVentures). […]

Compound	outcome
O=C(O)C(F)(F)C(F)(F)C(F)(F)C(F)(F)C(F)(F)C(F)(F)C(F)(F)F	inactive
O=S(=O)(O)C(F)(F)C(F)(F)C(F)(F)C(F)(F)C(F)(F)C(F)(F)F	inactive
O=P(Oc1ccccc1)(Oc1ccccc1)Oc1ccccc1	inactive
CCCCOCN(C(=O)CCl)c1c(CC)cccc1CC	inactive
